Data on 32 molecules can be found in PubChem BioAssay AID1345085 (National Center for Advancing Translational Sciences (NCATS), 2018).

Results filed as inconclusive are left out. Entries that show only a call come without a potency. Activity calls are given as the source filed them. The call rests on the fitted dose curve; in most records, active means well fitted cell-killing curve with a large enough effect; inconclusive means small, poorly fitted or top-dose-only effect, or effect the other way; inactive means no such curve, though single readings can be large or run the other way.
Potency means the concentration at half of the fitted maximal effect.

The assay deals with SKOV3. The assay can be described thus: Confirmatory qHTS for gynecologic anti-cancer compounds from libraries of approved drugs and bioactive compounds. Further: nearly all actives have a fitted effect of over 55% in size. The note with it: gynecologic cancer cell panel viability, ATPlite luminescence, 48 h; series mostly up to 57.6 µM. The procedure, abridged: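 ATPlite luminescence read-out of cell viability; IC50 from 11-point 1:3 titrations, 57.5 uM to 0.977 nM, 48 h compound exposure at 37 C, 5% CO2. Cells seeded at 1,000/well 16 h before dosing.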
Background: qHTS replaces the single test concentration by a dilution series.
In the case of `COC(C(=O)N1Cc2[nH]nc(NC(=O)c3ccc(N4CCN(C)CC4)cc3)c2C1)c1ccccc1` (configuration not stated), the Potency entry is “inactive”.
Then `Cc1ccc(NC(=O)c2ccc(CN3CCN(C)CC3)cc2)cc1Nc1nccc(-c2cccnc2)n1`, with “inactive”; and `Nc1ccccc1NC(=O)c1ccc(CNC(=O)OCc2cccnc2)cc1`, with 2.17 µM (active).
For `CC(Oc1ccc2[nH]nc(/C=C/c3cnn(CCO)c3)c2c1)c1c(Cl)cncc1Cl` (configuration not stated), the Potency is 3.06 µM (active).
As for `Cc1cnc(Nc2ccc(CN3CCOCC3)cc2)nc1Nc1cccc(S(=O)(=O)NC(C)(C)C)c1`, the Potency is 4.85 µM (active).
For `NS(=O)(=O)OC[C@@H]1C[C@@H](n2ccc3c(N[C@H]4CCc5ccccc54)ncnc32)C[C@@H]1O`, the Potency entry is “inactive”.
With `CCC(=O)N1CCN(c2ccc(-n3c(=O)ccc4cnc5ccc(-c6cnc7ccccc7c6)cc5c43)cc2C(F)(F)F)CC1`, the Potency was 0.0044 µM (active).
For `Cc1nc(NC(=O)N2CCCC2C(N)=O)sc1-c1ccnc(C(C)(C)C(F)(F)F)c1` (configuration not stated), the Potency is 0.685 µM (active).
Regarding `CC(=O)Nc1cccc(-n2c(=O)n(C3CC3)c(=O)c3c(Nc4ccc(I)cc4F)n(C)c(=O)c(C)c32)c1`, the Potency is 0.306 µM (active).
Turning to `Cc1cnc(Nc2ccc(OCCN3CCCC3)cc2)nc1Nc1cccc(S(=O)(=O)NC(C)(C)C)c1`, the Potency is 10.9 µM (active).
On to `O=C(O)c1ccc(Nc2ncc3c(n2)-c2ccc(Cl)cc2C(c2c(F)cccc2F)=NC3)cc1`, for which the Potency result is “inactive”.
Consider `Cc1cc(SCc2sc(-c3ccc(C(F)(F)F)cc3)nc2C)ccc1OCC(=O)O`, for which the Potency entry was “inactive”.
For the molecule `CN(C)C(CCOc1cccc2ccccc12)c1ccccc1` (configuration not stated), the Potency result is “inactive”.
Regarding `CCc1cccc(CC)c1NC(=O)N1Cc2[nH]nc(NC(=O)c3ccc(N4CCN(C)CC4)cc3)c2C1`, the Potency entry is “inactive”.
`CC(C)CC(=O)Nc1n[nH]c2c1CN(C(=O)C1CCN(C)CC1)C2(C)C`: the Potency entry is “inactive”.
With `CC(C)n1c(/C=C/[C@@H](O)C[C@@H](O)CC(=O)O)c(-c2ccc(F)cc2)c2ccccc21` the figure was 1.72 µM (active); with `COc1cc2c(Oc3ccc(-c4cnc(Nc5ccc(F)cc5)n(C)c4=O)cc3F)ccnc2cc1OCCCN1CCOCC1`, “inactive”.
For the molecule `O=c1[nH]c(=O)n([C@H]2C[C@H](O)[C@@H](CO)O2)cc1F`, the Potency entry was “inactive”.
On to `COc1cc(Nc2c(C#N)cnc3cc(OCCCN4CCN(C)CC4)c(OC)cc23)c(Cl)cc1Cl`, for which the Potency is 19.3 µM (active).
Consider `COc1cc2c(Nc3ccc(NC(=O)c4ccccc4)cc3)ncnc2cc1OCCCN1CCOCC1`, for which the Potency result was “inactive”.
Then `CCCCc1oc2ccccc2c1C(=O)c1cc(I)c(OCCN(CC)CC)c(I)c1`, with 70.8 µM (active); and `Nc1ccn([C@@H]2O[C@H](CO)[C@@H](O)C2(F)F)c(=O)n1`, with 1.37 µM (active).
With `O=C(CCCCCCNC(=O)c1cnc(N(c2ccccc2)c2ccccc2)nc1)NO` the figure was 12.2 µM (active).
With `CN(c1nccc(=O)[nH]1)C1CCN(c2nc3ccccc3n2Cc2ccc(F)cc2)CC1`, the Potency result was “inactive”.
Regarding `Cc1cnc(Nc2ccc(F)cc2Cl)nc1-c1c[nH]c(C(=O)NC(CO)c2cccc(Cl)c2)c1` (configuration not stated), the Potency entry was “inactive”.
With `Cc1cncc2cccc(S(=O)(=O)N3CCCN(C(=O)CN)C[C@@H]3C)c12`, the Potency entry is “inactive”.
As to `CCn1c(-c2nonc2N)nc2c(C#CC(C)(C)O)ncc(OCC3CCCNC3)c21` (configuration not stated), the Potency result was “inactive”.
Then `Cn1cc(-c2[nH]c3cc(NC(=O)[C@H](N)C4CCCCC4)cc4c3c2C=NNC4=O)cn1`, with 0.968 µM (active).
On to `Cc1cnc(Nc2cccc(CN3CCOCC3)c2)nc1Nc1cccc(S(=O)(=O)NC(C)(C)C)c1`, for which the Potency is 10.9 µM (active).
In the case of `CCCc1nn(C)c2c(=O)[nH]c(-c3cc(S(=O)(=O)N4CCN(C)CC4)ccc3OCC)nc12`, the Potency entry is “inactive”.
For the molecule `O=C(NOCC1CC1)c1ccc(F)c(F)c1Nc1ccc(I)cc1Cl`, the Potency result was “inactive”.
As for `Cc1cc(CN2CCN(c3c(Br)cnc4nc(-c5ccc(N6CCN(C)CC6)cc5)[nH]c34)CC2)no1`, the Potency was 34.3 µM (active).
